Source: PubChem BioAssay (National Center for Advancing Translational Sciences (NCATS))
LmPK inhibitor – qHTS Assay for Inhibitors of Leishmania Mexicana Pyruvate Kinase (LmPK). Q27686. purified LmPK, Kinase-Glo ATP luminescence, 1 h. Potency, µM (titrated, usually from 57.5 µM), for the others: at the highest dose activity change, negative = inhibition, usual class: inhibitors. 0.37% of 290,000 active. AID 1721, 2009; note: potency is the fitted concentration of half-maximal effect; % is set by controls: 0 for no effect and ±100 for the full control effect
Target sequence (Q27686 whole entry, looked up): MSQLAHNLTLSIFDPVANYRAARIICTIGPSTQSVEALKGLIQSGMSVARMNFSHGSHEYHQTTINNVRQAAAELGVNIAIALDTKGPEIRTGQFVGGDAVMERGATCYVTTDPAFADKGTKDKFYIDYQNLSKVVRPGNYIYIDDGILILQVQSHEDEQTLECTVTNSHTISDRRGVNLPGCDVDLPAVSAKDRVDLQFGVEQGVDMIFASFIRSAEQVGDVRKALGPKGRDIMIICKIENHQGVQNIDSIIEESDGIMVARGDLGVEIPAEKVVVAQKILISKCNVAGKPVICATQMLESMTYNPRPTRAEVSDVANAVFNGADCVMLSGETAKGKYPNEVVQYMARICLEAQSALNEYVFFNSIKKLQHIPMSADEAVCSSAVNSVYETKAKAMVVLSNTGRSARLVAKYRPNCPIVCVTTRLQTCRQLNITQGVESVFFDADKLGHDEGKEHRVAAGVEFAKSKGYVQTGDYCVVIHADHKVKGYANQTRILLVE
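Purified LmPK (0.1 nM) converted ADP (0.1 mM) to ATP with PEP (0.5 mM) in imidazole buffer pH 7.2 with KCl and MgCl2, 1 h at room temperature. ATP was read by Kinase-Glo luminescence; data normalized to uninhibited and no-enzyme controls.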
NS1 inh – qHTS Assay for Inhibitors of Influenza NS1 Protein Function. 0.4% of 270,000 active. Potency, µM (top dose mostly 46.1 µM), for inactives: at the top dose activity, positive = more growth. AID 2326, 2010; calls by dose curve; note: potency is the fitted concentration of half-maximal effect; actives are rising curves; nearly all actives have a fitted effect of over 50% in size
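A cell-based growth assay was used: compounds that relieve NS1-induced slow growth of budding yeast raise OD600. Assay medium was yeast nitrogen base with ammonium sulphate and -URA supplement, pH 6.0, with 2% galactose.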
TbPYK inhibitor – qHTS of Trypanosoma Brucei Inhibitors. 0.12% of 410,000 active. pyruvate kinase (Trypanosoma brucei), Q57TT1. Potency, µM (doses to about 76.8 µM), inactives show at the top dose activity, negative = inhibition, most hits filed as inhibitors. TbPYK enzyme, Kinase-Glo Plus ATP luminescence, 45 min. AID 624173, 2012; note: potency is the fitted concentration of half-maximal effect; % is set by controls: 0 for no effect and ±100 for the full control effect; nearly all actives have a fitted effect of over 50% in size
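Luminescence from Kinase-Glo Plus, added after a 45-minute room-temperature reaction, served as the end-point read-out. The enzyme and substrate were preincubated with compound before ADP (130 uM final) initiated turnover. Concentration-effect curves came from normalized qHTS data.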
Shiga toxin inh – A qHTS for Small Molecule Inhibitors of Shiga Toxin. Vero cells, Shiga toxin protein synthesis inhibition reporter. inhibition, % at 38.7 µM. 9.2% of 290,000 active. AID 2315, 2010; in the data active = inhibition mostly above about 28%, no sharp cut-off; inactive = mostly below about 43%; note: 0% is about no effect
Cycloheximide cs – Cycloheximide Counterscreen for Small Molecule Inhibitors of Shiga Toxin | cell reporter, cycloheximide protein synthesis inhibition counterscreen | max response, % | 12% of 300,000 active | AID 2314, 2010; in the data active = max response mostly above about 13%, no sharp cut-off; inactive = mostly below about 14%; note: read at 38.3 µM for the half of the compounds with a filed dose; 0% is about no effect
SARS PLpro yeast – qHTS of Yeast-based Assay for SARS-CoV PLP; S. cerevisiae expressing SARS-CoV PLpro, growth rescue; Potency, µM (highest dose often 32.9 µM), for the others: top-dose activity, positive = growth rescue, actives largely listed as activators; 0.19% of 330,000 active; AID 485353, 2010; calls by dose curve; note: potency is the fitted concentration of half-maximal effect; 0% is about no effect; nearly all actives have a fitted effect of over 55% in size
An asterisk follows results filed as active; ? = inconclusive; . = not tested or not shown; + = active, no number; ! = not confirmed by another sample. This excerpt belongs to a sample that is enriched for hits. Unless noted, calls come from the whole dose curve; as a rule, active = well fitted curve in the direction sought with a large enough effect; inconclusive = small, poorly fitted or top-dose-only effect, or another doubt; inactive = no such curve, though single readings can be large; an effect the other way counts as inactive or inconclusive.

SMILES	LmPK inhibitor	NS1 inh	TbPYK inhibitor	Shiga toxin inh	Cycloheximide cs	SARS PLpro yeast
CC(C)C[C@H](NC(=O)[C@H](CCCCN)NC(=O)[C@H](CCC(N)=O)NC(=O)[C@H](Cc1cnc[nH]1)NC(=O)[C@H](Cc1cnc[nH]1)NC(=O)[C@@H](N)C(C)C)C(=O)N[C@H](C(=O)N[C@@H](Cc1ccccc1)C(=O)N[C@@H](Cc1ccccc1)C(=O)N[C@@H](C)C(=O)N[C@@H](CCC(=O)O)C(=O)N[C@@H](CC(=O)O)C(=O)N[C@H](C(=O)NCC(=O)N[C@@H](CO)C(=O)N[C@@H](CC(N)=O)C(=O)N[C@@H](CCCCN)C(=O)O)C(C)C)C(C)C	.	.	.	-9	-11	.
O=C(NCCCN1CCOCC1)c1cc(S(=O)(=O)N2CCCCC2)ccc1Cl	.	.	5%	.	.	.
CCCCOc1ccc(Nc2cc(Cl)ccc2C(=O)O)cn1	?	-87%	7%	-8	3	-6%
O=C(O)c1ccccc1NN=C1CCCCC1	0%	-10%	0%	110*	57*	-1%
Nc1cc2nc3ccccc3oc-2cc1=O	-2%	-64%	-9%	42*	28*	-6%
COc1cccc(-c2csc(N3CCN(C(=O)Nc4ccccc4Cl)CC3)n2)c1	2%	13%	-14%	50	9.5*	-2%
CC1(C)SC2C(NC(=O)C(c3ccccc3)S(=O)(=O)O)C(=O)N2C1C(=O)O (centres undefined)	.	.	-14%	.	.	.
Cc1n(Cc2ccccc2)c2ccccc2[n+]1Cc1ccccc1	-3%	-1%	-1%	.	-3	-3%
O=C(CC1SC2=NCCN2C1=O)Nc1ccccc1 (centres undefined)	2%	21%	5%	10	6	-3%
CN=c1sc2ccccc2n1CC(O)COc1ccccc1 (centres undefined)	5%	-16%	-1%	5	-3	2%
O=C(Nc1ccc(-c2nc3ccccc3s2)c(OC(=O)c2ccccc2)c1)c1ccccc1	4%	20%	-4%	26	30*	-9%
Cc1cccc(NC(=O)/C(C#N)=C/c2ccc[nH]2)c1C	7%	4%	-8%	21	24*	10%
Cc1ccc(CNC(=O)C2CCC(=O)N(CCc3ccc(Cl)cc3)C2)s1 (centres undefined)	-7%	-11%	-2%	-5	15	0%
CC(C)n1nnc(-c2ccc(OCc3ccccc3F)cc2)n1	-3%	-45%	-11%	.	26*	-7%
CCC(C)c1ccc(O)c(NC(=O)c2ncn[nH]2)c1 (centres undefined)	4%	-53%	5%	13	-2	-7%
O=C(c1cccc(F)c1)N1CCC2(CC1)CCN(c1ccncc1)CC2	.	.	-7%	.	.	.
CCOc1ccc(-c2cccc(NC(=O)COc3ccccc3)c2)nn1	1%	-3%	-2%	19	27*	-3%
O=C(c1cccc([N+](=O)[O-])c1)c1cc2ccccc2o1	-4%	10%	1%	9	17	27%
COc1cc(/C=N/NC(=O)c2ccncc2)ccc1OCCN1CCCCC1	1%	0%	1%	+	35*	-11%
Cc1nn(-c2ccc(N3CCCC3)nn2)c(C)c1CCC(=O)NCc1ccccc1F	.	.	3%	.	.	.
O=[N+]([O-])c1cccc(S(=O)(=O)Nc2ccc(-c3ccc(N4CCOCC4)nn3)cc2)c1	.	.	10%	.	.	3%
O=C(NN=Cc1ccccc1Cl)c1cccc2ccccc12	.	.	1%	.	.	.
Clc1ccc(OCCCCSc2ncccn2)cc1	14%	-12%	-8%	20	12	-2%
CN(C)S(=O)(=O)c1ccc(-c2cn3ccccc3n2)cc1	?	-4%	1%	65*	35*	-22%
Cc1ccc(NC(=O)c2ccc3ccccc3n2)nc1	-3%	17%	-9%	115*	38*	-20%
SMILES	LmPK inhibitor	NS1 inh	TbPYK inhibitor	Shiga toxin inh	Cycloheximide cs	SARS PLpro yeast
N#C/C(=C\c1ccco1)c1nc2ccccc2s1	-17%	-15%	-10%	110*	70*	4%
CC(=O)Nc1ccc(S(=O)(=O)NCCC(=O)Nc2ccc(C)c(F)c2)cc1	6%	13%	-1%	4	-4	1%
O=C(CSc1nc(C2CC2)nc2sc3c(c12)CCCC3)NCc1ccco1	-7%	1%	4%	10	7	1%
CN(c1cc(Cl)c2c(c1)OCO2)c1cc2c(c3c1ccn3C)C1CCC2C1 (centres undefined)	.	.	1%	.	.	.
COc1ccc(S(=O)(=O)n2oc(=O)cc2-c2ccccc2)cc1	8%	2%	-5%	18	8	-2%
O=C(COC(=O)c1cccs1)Nc1cccc(Cl)c1	.	.	4%	.	.	3%
O=C(CSc1nnc(NC(=O)c2ccccc2F)s1)NCC1CCCO1 (centres undefined)	-10%	18%	-26%	19*	17*	9%
COc1cc(Nc2nn(-c3ccc(OC(F)(F)F)cc3)nc2C(C)=O)cc(OC)c1	.	.	1%	.	.	.
NC(=O)c1ccc(-n2nc(C(F)(F)F)c3c2CCCC3)cc1	-2%	-4%	-6%	29	19*	-3%
COc1ccccc1C1C(C#N)=C(N)N(N(C)C)C2=C1C(=O)CC(C)(C)C2 (centres undefined)	-1%	2%	-2%	-6	3	1%
CCCOc1ccc(-c2cnc(N)s2)cc1	-16%	-8%	1%	64*	50*	-14%
COc1ccc(/C=C/C(=O)NC(=S)NNC(=O)c2cnccn2)cc1	1%	4%	-13%	5	9	?
Cc1ccccc1-n1c2nc(=O)[nH]c(=O)c-2cc2c(Cl)cccc21	.	.	2%	.	.	.
O=C(O)c1ccc(COc2ccc3ccccc3c2)o1	-18%	0%	-3%	94*	42*	-2%
O=C(Cn1c(-c2cccs2)cc2cc(F)ccc21)N1CCN(c2ccccc2)CC1	.	.	-5%	.	.	.
O=C(OCC(=O)c1cccs1)c1ccc(NC(=O)c2ccco2)cc1	4%	-56%	-9%	123	59*	-13%
O=C(Nc1ccccc1)Nc1nnc(/C=C/c2ccccc2Cl)s1	2%	24%	-3%	6	12	9%
COc1ccc(NC(=O)COc2ccc(/C=N/O)cc2OC)cc1	3%	-5%	0%	52*	31*	-4%
COc1ccc(C)cc1NC(=O)Cn1cc(S(=O)(=O)N2CCC(C)CC2)c2ccccc2c1=O	.	.	2%	.	.	.
Cc1cccc(NC(=O)NCc2ccc3c(c2)OCO3)c1	-2%	-3%	.	79*	39*	-4%
COc1ccc(C2=NN(C(=O)COc3ncnc4ccccc34)C(c3ccco3)C2)cc1 (centres undefined)	-1%	-5%	-1%	-10	-4	-1%
COc1ccc(NC(=O)c2[nH]ncc2[N+](=O)[O-])cc1	-7%	.	0%	64	26*	-3%
CC(C)(C)C(=O)/C=c1\[nH]c(=O)/c(=C\c2ccc(C#N)cc2)s1	8%	-4%	-4%	-3	-3	-1%
O=C(Nc1ccc(Br)cc1)c1cccc(N2C(=O)CCC2=O)c1	-11%	2%	2%	65*	55*	1%
CC(C)Oc1ccc(CNC(=O)c2cnc3sc(N4CCCCCC4)nn3c2=O)cc1	.	.	-1%	.	.	.
CC(=O)c1cccc(Nc2c([N+](=O)[O-])c(=O)oc3ccccc23)c1	8%	3%	5%	-11	-3	-4%
